Reference: the supplement of paper PMC12669032
Unmarked numbers belong to inactive results.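 Rule for the calls: active = AUC reduced over 20% with Padj below 0.05 in at least 2 of 3 replicates; inactive = otherwise.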

Tests used:
[1] = system: Roseburia intestinalis; experiment: growth AUC relative to DMSO control (median of replicates) (fraction); higher = more growth (less inhibition), active = hit call of the paper; conditions: 20 µM; 24 h
Procedure, shortened: (§1)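 Gut bacteria were grown singly in mGAM at 37 °C without oxygen, from OD600 0.05, alongside 20 µM compound in 1% DMSO, and OD600 was read each hour for 24 h. Area under the growth curve was normalised to the median of solvent-only wells per plate, or to row and column medians on the industrial chemical plate. The minimum OD was set to 0 beforehand, and the reported value is the median of three biological replicates grown on separate days.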

[2] = system: Streptococcus salivarius; experiment: as above; conditions: 20 µM; 24 h
Procedure, shortened: as §1

Structure (SMILES) | growth AUC [1] | growth AUC [2]
CNC1=C(c2cccc(C(F)(F)F)c2)C(=O)C(c2ccccc2)O1 (configuration not stated) | 1.04 | 0.988
CCC(C)(c1ccc(O)cc1)c1ccc(O)cc1 | 0.947 | 0.96
N#Cc1c[nH]cc1-c1cccc(Cl)c1Cl | 1.14 | 0.929
OCC1C(CO)C2(Cl)C(Cl)=C(Cl)C1(Cl)C2(Cl)Cl (configuration not stated) | 0.953 | 0.82
CCOC(=O)Nc1cccc(OC(=O)Nc2ccccc2)c1 | 1.01 | 1.02
CC(C)N(C(=O)CCl)c1ccccc1 | 0.963 | 1.04
CCCCCCCCCCCCCN1CC(C)OC(C)C1 (configuration not stated) | 0.937 | 1.01
CO/C=C(/C(=O)OC)c1ccccc1Oc1cc(Oc2ccccc2C#N)ncn1 | 0.961 | 0.991
CC(C)(C)C(O)(CCc1ccc(Cl)cc1)Cn1cncn1 (configuration not stated) | 1.1 | 1.01
O=[N+]([O-])c1ccccc1 | 0.963 | 1.01
CN(C)NC(=O)CCC(=O)O | 0.953 | 0.951
O=C(O)COc1nc(Cl)c(Cl)cc1Cl | 1.01 | 1.01
CC(C)(C)C(=O)C(Oc1ccc(Cl)cc1)n1cncn1 (configuration not stated) | 1.03 | 1.01
CCc1ccc(C(=O)NN(C(=O)c2cc(C)cc(C)c2)C(C)(C)C)cc1 | 0.945 | 0.952
Cc1occc1C(=O)Nc1ccccc1 | 0.996 | 0.995
CCOC(=O)C(Cl)Cc1cc(-n2nc(C)n(C(F)F)c2=O)c(F)cc1Cl (configuration not stated) | 1.03 | 1.03
CN(C)c1nc(=O)n(C2CCCCC2)c(=O)n1C | 1.02 | 1.01
O=c1[nH]c(Cl)c(Cl)cc1Cl | 0.993 | 0.998

Structure (SMILES) | growth AUC [1] | growth AUC [2]
CC(=O)CC(c1ccc(Cl)cc1)c1c(O)c2ccccc2oc1=O (configuration not stated) | 1.04 | 0.987
O=C1C(Cl)=C(Cl)C(=O)c2ccccc21 | 1.13 | 0.955
COc1cccc(C(=O)NN(C(=O)c2cc(C)cc(C)c2)C(C)(C)C)c1C | 0.985 | 0.966
CCSCc1ccccc1OC(=O)NC | 1.01 | 1.02
c1cc2c3c(cccc3c1)CC2 | 0.998 | 1.01
Nc1nc(N)nc(Cl)n1 | 1.05 | 1.03
CNC(=O)Oc1ccccc1OC(CCl)OC (configuration not stated) | 0.961 | 0.996
COP(=O)(OC)Oc1ccc(SC)c(C)c1 | 1.02 | 1
O=S1(=O)OCC2C(CO1)C1(Cl)C(Cl)=C(Cl)C2(Cl)C1(Cl)Cl (configuration not stated) | 0.915 | 0.991
COC[C@H](C)N(C(=O)CCl)c1c(C)csc1C | 0.966 | 1.04
CN(C)C(=O)Nc1ccc(Cl)cc1 | 0.979 | 0.971
COc1ncc(F)c2nc(S(=O)(=O)Nc3c(F)cccc3F)nn12 | 1.02 | 1
COP(=S)(NC(C)C)Oc1ccc(C)cc1[N+](=O)[O-] (configuration not stated) | 1.01 | 1.02
COc1cc(OC)nc(NC(=O)[N-]S(=O)(=O)c2ncccc2OCC(F)(F)F)n1.[Na+] | 1.01 | 0.885
CCOC1Oc2ccc(OS(C)(=O)=O)cc2C1(C)C (configuration not stated) | 0.924 | 0.964
Cc1nc(N(C)C=O)nc(OC(=O)N(C)C)c1C | 0.964 | 0.999
O=c1oc2ccccc2c(O)c1C(CC(O)c1ccc(-c2ccc(Br)cc2)cc1)c1ccccc1 (configuration not stated) | 0.654 (active) | 0.553 (active)
COc1cc(C)c(C(=O)c2c(OC)ccc(Br)c2C)c(OC)c1OC | 0.989 | 1.01
